# In PubChem BioAssay AID1745847 (National Center for Advancing Translational Sciences (NCATS), 2022):
# Hit rate of the full screen: of about 2,100 compounds, about 670 (32%) were called active. Roughly 50% stayed inconclusive and do not appear here. The list shows a part of the results. Unmarked numbers belong to inactive results. Calls come from the whole dose curve; as a rule, active = well fitted inhibition curve with a large enough effect; inconclusive = small, poorly fitted or top-dose-only effect; inactive = no such curve, though single readings can be large or run the other way.
# Test: CMV-Luciferase Counterscreen for Inhibitors of ATXN expression; note: nearly all actives have a fitted effect of over 55% in size
# Settings: HEK-293 CMV-luciferase reporter, luminescence, 24 h; series mostly up to 57.5 µM
# Description: PI: Daniel Scoles Ph.D. University of Utah School of Medicine, Salt Lake City, Utah MLPCN Grant: NS073009 Spinocerebellar ataxia type 2 (SCA2) is a multisystem neurodegenerative disease caused by a dominantly acting mutation leading to expansion of a polyQ domain in the ataxin-2 protein (ATXN2). SCA2 patients develop progressive ataxia and later lose function in other neuronal systems. Prominent parkinsonian signs develop in some patients. Like many neurodegenerative disorders, no symptomatic or disease-modifying treatments are known. The primary objective of the proposed research is to identify compounds inhibiting ATXN2 expression and to test them for efficacy in SCA2 mouse models. We have developed a cell-based assay paired with an in vivo mouse model using identical luciferase expression constructs. This approach takes advantage of an ATXN2-luciferase transgene, with the luciferase gene flanked by the upstream and downstream portions of the ATXN2 gene. Here we describe a 5-7 dose quantitative high thoroughput screen (qHTS) for compounds lowering ATXN2 expression. We screened the NIH Molecular Libraries Small Molecule Repository (MLSMR) and NCGC's mechanistically annotated (MIPE) and drug repurposing (NPC) collections of compounds for lowering expression of an ATXN2-luciferase reporter in HEK-293 cells. The assay is a multiplexed cell viability assay to ensure target reduction in the absence of cytotoxicity. Secondary qHTS assays included a CMV-luciferase reporter expressed in HEK-293 cells as well as a biochemical assay using recombinant luciferase to detect inhibitors of the reporter enzyme. Compounds that inhibit ATXN2 expression but is not cytotoxic were selected for confirmatory and secondary screens.
# PROTOCOL TABLE (as described by Inglese J, Shamu CE and Guy RK. 2007) SEQUENCE No. (e.g., 1, 2, 3, etc.); PARAMETER (e.g., Cells, Incubation, Reagent, etc.); VALUE; DESCRIPTION. 1; Cells; 4 uL; white, solid bottom, 1536-well Greiner assay plate. 2; Incubation; 2 hr; 37 degree C in 5% humidified CO2. 3; Compounds; 23 nL; Kalypsis pintool (Wako USA) equipped with a 1536-well pin head. 4; Incubation; 24 hr; 37 degree C in 5% humidfified CO2. 5; Reagent; 1 uL; Gly-Phe-7-Amino-4-trifluoromethylcoumarin. 6; Incubation; 30 min; 37 degree C in 5% humidfified CO2. 7; Detection; Fluorescence; Viewlux plate reader (PerkinElmer). 8; Reagent; 3 uL; SteadyGlo luciferase solution (Promega). 9; Incubation; 5 min; room temperature. 10; Detection; Luminescence; ViewLux plate reader (PerkinElmer). NOTES (numbers refer to Sequence numbers above) 1. HEK-293 cells expressing CMV-luciferase reporter (designated as SC cells) were suspended in phenol-red free DMEM and dispensed in assay plates using a Multidrop Combi dispenser (Thermo Fisher Scientific). 2. Assay plates were incubated. Evaporation was prevented by covering assay plates with metal lids containing holes to allow gas diffusion. 3. Compounds were added in a dose response manner with the final concentrations of 57, 11.4, 2.28, 0.46, 0.091, 0.018, 0.0037 uM. Vehicle-only plates, with DMSO being pin-transferred to columns 5-48, were inserted uniformly at the beginning and the end of each library to monitor and record any shifts in assay performance. 5. 125 uM Gly-Phe-7-Amino-4-trifluoromethylcoumarin (MP Biomedicals) working concentration was used at a final concentration of 25 uM. 7. To assess cell viability; the assay plates were read using the ViewLux high-throughput CCD imager (PerkinElmer), wherein single end-point fluorescence measurement was acquired (excitation 405/10; emission 540/25 nm). 8. Detection reagent SteadyGlo Luciferase (Promega) was added to the assay plate. 10. Luminescence is then measured on the ViewLux imager equipped with a clear emission filter using a 2 sec exposure. […]
# % is set by controls: 0 for no effect and ±100 for the full control effect; potency is the fitted concentration of half-maximal effect.
Compound,"activity change, negative = inhibition",Potency
CCC(C)(O)C(=O)OC1C(=O)OC2CC3C(C)=CC(=O)C(O)C3(C)C3C4(O)OCC23C1C(C)C4O (configuration not stated),,0.316 µM (active)
C[C@]12CC[C@H](O)C[C@H]1CC[C@@H]1C2CC[C@]2(C)[C@@H](C3=CC(=O)OC3)[C@@H](O)C[C@]12O (some centres not stated),-13.9% [at 11.4 µM],
COc1cccc(C(c2nnnn2-c2ccc3c(c2)OCCO3)N2CCC(n3c(=O)[nH]c4ccccc43)CC2)c1OC (configuration not stated),,3.16 µM (active)
N#Cc1cn(C2OC(CO)C(O)C2O)c2ncnc(N)c12 (configuration not stated),-77.3% [at 11.4 µM],
NC(Cc1ccc(F)cc1)c1csc(Nc2ccccn2)n1 (configuration not stated),,inactive
C[C@H]1CCC[C@@H](O)CCC/C=C/c2cc(O)cc(O)c2C(=O)O1,-23.1% [at 11.4 µM],
CC12CCC(O)CC1CCC1C2CCC2(C)C(C3=CC(=O)OC3)C(O)CC12O (configuration not stated),,inactive
CC1CC(C)CC(C)C(O)C(C#N)=CC=CCC(C2CCCC2C(=O)O)OC(=O)CC(O)C(C)C1 (configuration not stated),,0.316 µM (active)
COc1ccc(CCNCc2ccc(F)cc2)cc1OC,-5.47% [at 11.4 µM],
C[C@H]1C[C@@H](C)C(=O)[C@@H]([C@H](O)CC2CC(=O)NC(=O)C2)C1,,0.282 µM (active)
C[C@]12CC[C@H](O)C[C@H]1CC[C@@H]1[C@@H]2CC[C@]2(C)[C@@H](C3=CC(=O)OC3)CC[C@]12O,,inactive
CNC(=O)Nc1ccc(C(=O)N/N=C\C23CC[C@@H](O)CC2(O)CC[C@@H]2[C@@H]3CCC3(C)C(C4=CC(=O)OC4)CCC23O)cc1 (some centres not stated),,inactive
CC12CCC(O)CC1CCC1C2CCC2(C)C(C3=CC(=O)OC3)CCC12O (configuration not stated),,inactive
COc1cccc2c1cc([N+](=O)[O-])c1c(C(=O)O)cc3c(c12)OCO3,,inactive
COc1ccc(C[C@H]2NC[C@H](O)[C@H]2OC(C)=O)cc1,,0.0631 µM (active)
CSCCC(c1nnnn1-c1c(C)cccc1C)N1CCC2(CC1)C(=O)NCN2c1ccccc1 (configuration not stated),,28.2 µM (active)
COC1C(O)C(C)OC(OC2C(Oc3cccc4c(O)c5c(=O)oc6ccc(C)c7c(=O)oc(c34)c5c67)OC(C)C(O)C2O)C1O (configuration not stated),-15.7% [at 11.4 µM],
COc1ccc2c(c1)C(c1ccc(N(CCCl)CCCl)cc1)=NCC2,,22.4 µM (active)
CCOC(=O)[C@]12Cc3ccsc3[C@H]1N(Cc1ccccc1)C(=O)c1ccccc12,,3.16 µM (active)
CCCCN=C[C@]12CCC(O)CC1(O)CCC1[C@@H]2CC[C@]2(C)[C@H](C3C=CC(=O)O3)CCC12O (some centres not stated),,inactive
C=CCCC[C@@H]1OC(=O)CNC(=O)C([C@@H](C)CC)NC(=O)[C@@H]2CCCN2C(=O)C([C@@H](C)CC)OC(=O)[C@H](Cc2ccccc2)N(C)C(=O)[C@H](C(C)C)NC(=O)C1(C)C (some centres not stated),,3.98 µM (active)

Compound,"activity change, negative = inhibition",Potency
COc1ccc(CC2C(=O)NC(C)C(=O)N(C)C3C(=O)N(C)C(Cc4ccc(O)c(c4)Oc4ccc(cc4)C3O)C(=O)NC(C)C(=O)NC(C)C(=O)N2C)cc1 (configuration not stated),,0.891 µM (active)
CCC1(OC(=O)CN)C(=O)OCc2c1cc1n(c2=O)Cc2cc3ccccc3nc2-1 (configuration not stated),-43.6% [at 11.4 µM],
CC1OC(OC2C(O)CC(OC3C(O)CC(OC4CCC5(C)C(CCC6C5CCC5(C)C(C7=CC(=O)OC7)C(O)CC65O)C4)OC3C)OC2C)CC(O)C1O (configuration not stated),,inactive
O=C(CSC1c2ccccc2-c2ccccc21)N/N=C/c1ccccc1O,,3.16 µM (active)
CCn1c(O)c(/C=N/NC(=O)c2ccccc2)c(=O)n(CC)c1=S,,inactive
O=c1[nH]c2ccccc2n1C1CCN(C(CCc2ccccc2)c2nnnn2C2CCCC2)CC1 (configuration not stated),,14.1 µM (active)
CC[C@@]1(O)C(=O)OCc2c1cc1n(c2=O)Cc2cc3c(NC(=O)CN)cccc3nc2-1,,0.0562 µM (active)
COC1C(O)C(C)OC(OC2CCC3(C)C(CCC4C3C(O)CC3(C)C(C5=CC(=O)OC5)CCC43O)C2)C1O (configuration not stated),,inactive
CC(=O)OC1CC2(O)C3CCC4CC(O)CCC4(C)C3CCC2(C)C1C1=CC(=O)OC1 (configuration not stated),,inactive
COC(=O)c1nc(-c2ccc3c(n2)C(=O)C(N)=C(OC)C3=O)c(N)c(-c2ccc(OC)c(OC)c2O)c1C,,14.1 µM (active)
C[C@H]1CCC[C@H](O)CCCCCc2cc(O)cc(O)c2C(=O)O1,13.6% [at 11.4 µM],
CC12CCC3C(CCC4(O)CC(O)CCC34C=NO)C1(O)CCC2C1=COC(=O)C1 (configuration not stated),,inactive
COc1ccc(CC2NCC(O)C2OC(C)=O)cc1 (configuration not stated),,0.316 µM (active)
CC(=O)O[C@H]1[C@H]2O[C@]23[C@@H]2CC[C@]4(O)C[C@@H](O)CC[C@]4(C)C2CC[C@]3(C)[C@H]1c1ccc(=O)oc1 (some centres not stated),-18.3% [at 11.4 µM],
C[C@@H]1O[C@@H](O[C@@H]2C=C3CC[C@@H]4C(CC[C@]5(C)[C@@H](c6ccc(=O)oc6)CC[C@]45O)[C@@]3(C)CC2)[C@H](O)[C@H](O)[C@H]1O (some centres not stated),,inactive
CCCCCOc1ccc(C)cc1CN(CCCl)CCCl,,15.8 µM (active)
CCC(C)N1C(=O)/C(=C\c2cnc(N(C)C)nc2)C(=O)NC1=S (configuration not stated),,inactive
CCCCCCC(=O)N/N=C/c1c(O)n(CCCC)c(=S)[nH]c1=O,,12.6 µM (active)
O=[N+]([O-])c1ccc(C(c2ccc([N+](=O)[O-])cc2)c2ccc([N+](=O)[O-])cc2)cc1,,17.8 µM (active)
C1=NCCc2c1[nH]c1ccccc21,110% [at 11.4 µM],
CCCCCCC(=O)N/N=C/c1c(O)n(CCc2ccccc2)c(=O)[nH]c1=O,,6.31 µM (active)

Compound,"activity change, negative = inhibition",Potency
c1ccc2sc(N3CCNCC3)nc2c1,,inactive
C[C@H]1[C@@H](OS(=O)(=O)O)C[C@@H]2C[C@H]([C@@H](O)c3cc(=O)[nH]c(=O)[nH]3)NC3=NC[C@H]1N32,,14.1 µM (active)
C[C@@H]1C[C@@H]([C@H](O)CC2CC(=O)NC(=O)C2)C(=O)[C@@H](C)C1,,2.82 µM (active)
Cc1ccc(-c2nc(N(C)C3CCN(C)CC3)c3ccccc3n2)cc1,,17.8 µM (active)
C[C@]12CCC3C(CCC4=CC(O)CC[C@@]43/C=N/O)C1(O)CCC2C1=CC(=O)OC1 (some centres not stated),,inactive
CCC(C)OC(=O)c1c(N)n(Cc2cccs2)c2nc3ccccc3nc12 (configuration not stated),,17.8 µM (active)
Cc1ccc(N2C(=O)NC(=O)/C(=C/C=C/c3ccco3)C2=O)cc1,82.1% [at 11.4 µM],
CCOC(=O)c1c(N)n(CCN2CCCCC2)c2nc3ccccc3nc12,,inactive
CC(C)CCn1c(N)c(C(=O)NCc2cccs2)c2nc3ccccc3nc21,,14.1 µM (active)
CC(=O)OC1(C)CC(C)C(=O)C(C(O)CC2CC(=O)NC(=O)C2)C1 (configuration not stated),,0.126 µM (active)
O=C1NC2C(=CC(O)C(O)C2O)c2cc3c(cc21)OCO3 (configuration not stated),,0.251 µM (active)
COc1ccc(N=Cc2c(O)n(-c3ccc(C)cc3)c(=O)[nH]c2=O)cc1,,inactive
CC(C)(C)n1nnnc1C(CCc1ccccc1)N1CCC(n2c(=O)[nH]c3ccccc32)CC1 (configuration not stated),,20 µM (active)
COc1cc2c(cc1OC)C1C(=O)c3ccc4c(c3OC1CO2)CC(C(C)C)O4 (configuration not stated),,0.794 µM (active)
Cc1c2ccncc2c(C)c2c1[nH]c1ccccc12,,5.01 µM (active)
Cc1cccc(C)c1-n1nnnc1C(c1cc2ccccc2o1)N1CCC(n2c(=O)[nH]c3ccccc32)CC1 (configuration not stated),,8.91 µM (active)
CCC1CN2CCc3cc(OC)c(OC)cc3C2CC1CC1NCCc2c1[nH]c1ccc(O)cc21 (configuration not stated),,0.0891 µM (active)
Clc1ccc2[nH]c3c(c2c1)CCNC3,-18.6% [at 11.4 µM],
CCCCC(=O)N/N=C/c1c(O)n(CCC2=CCCCC2)c(=O)[nH]c1=O,,10 µM (active)
COc1cc2nc(CN3CC=C(c4ccccc4)CC3)[nH]c(=O)c2cc1OC,,inactive
